Bioassay records from PubChem.
GIRK2 act – Activators of human GIRK2-containing channels. AID 1259324. 34,000 tested, under 10 active. P48051. activation (% efficacy), % for hits at 37.5 µM. HEK293 GIRK2/NPY4 cells, thallium flux fluorescence;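 active means primary screen hit, no activity in plain HEK293 cells, and in GIRK2-only cells above 5% efficacy rising with concentration; inactive means the rest, including fluorescent compounds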;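 further: efficacy is normalized control-subtracted fluorescence 15 s after thallium addition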
GluA2 TARP mod – GluA2-stargazin AMPA receptor complex modulation; O88602+P19491; HEK293 GluA2+stargazin, membrane potential dye (FDSS), glutamate EC50; hits were called plate by plate, in both directions; calls only at 30 µM; hit rate 3.5% among 40,000;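 active means any of four per-well response measures lying three or more SD from its plate-wide compound average, in either direction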
Target sequence (O88602 whole entry, looked up): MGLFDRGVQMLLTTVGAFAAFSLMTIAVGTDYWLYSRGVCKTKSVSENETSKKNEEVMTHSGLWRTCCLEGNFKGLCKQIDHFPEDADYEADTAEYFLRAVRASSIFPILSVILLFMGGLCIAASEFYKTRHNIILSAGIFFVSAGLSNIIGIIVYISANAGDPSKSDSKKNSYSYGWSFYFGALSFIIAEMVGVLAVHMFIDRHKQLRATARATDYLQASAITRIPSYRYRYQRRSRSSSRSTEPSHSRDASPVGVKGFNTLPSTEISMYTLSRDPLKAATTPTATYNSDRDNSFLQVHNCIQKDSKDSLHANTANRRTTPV
Target sequence (P19491 whole entry, looked up): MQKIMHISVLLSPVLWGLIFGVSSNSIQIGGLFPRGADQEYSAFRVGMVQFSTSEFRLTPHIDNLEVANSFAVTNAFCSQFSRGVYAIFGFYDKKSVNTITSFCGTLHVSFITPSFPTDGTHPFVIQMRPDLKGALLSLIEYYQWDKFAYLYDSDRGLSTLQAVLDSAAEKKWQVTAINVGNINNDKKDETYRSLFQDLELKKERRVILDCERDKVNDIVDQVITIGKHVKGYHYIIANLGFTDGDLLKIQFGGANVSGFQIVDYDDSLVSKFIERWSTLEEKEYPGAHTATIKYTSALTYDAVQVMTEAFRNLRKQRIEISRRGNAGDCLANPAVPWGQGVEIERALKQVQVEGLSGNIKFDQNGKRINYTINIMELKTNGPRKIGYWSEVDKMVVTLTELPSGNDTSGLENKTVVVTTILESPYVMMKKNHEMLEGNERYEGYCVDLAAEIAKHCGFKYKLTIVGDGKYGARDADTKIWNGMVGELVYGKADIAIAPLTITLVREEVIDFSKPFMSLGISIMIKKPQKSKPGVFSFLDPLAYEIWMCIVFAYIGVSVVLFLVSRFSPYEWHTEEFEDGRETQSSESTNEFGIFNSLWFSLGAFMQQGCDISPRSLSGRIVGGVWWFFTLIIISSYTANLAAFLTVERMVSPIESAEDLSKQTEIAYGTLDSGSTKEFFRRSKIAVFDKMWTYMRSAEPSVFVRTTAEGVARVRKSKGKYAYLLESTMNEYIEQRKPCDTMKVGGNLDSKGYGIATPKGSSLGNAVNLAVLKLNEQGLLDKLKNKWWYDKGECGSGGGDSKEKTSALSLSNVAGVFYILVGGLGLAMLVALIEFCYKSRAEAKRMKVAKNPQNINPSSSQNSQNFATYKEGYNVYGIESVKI
Numbers without * were called inactive. The sample as a whole holds a higher share of hits than the screen did.

Screening O=C1Nc2ccccc2Oc2ccc(NS(=O)(=O)C3CCCCC3)cc21 returned GluA2 TARP mod active.
For COc1ccc(OC)c(-c2ccc(=O)n(CCNC(=O)Nc3ccccc3)n2)c1 the results were GIRK2 act inactive and GluA2 TARP mod inactive.
Screening Cc1cccc(CN(c2ccc3c(c2)OCO3)S(=O)(=O)c2ccc3nncn3c2)c1 returned GIRK2 act inactive and GluA2 TARP mod active.
Cc1ccccc1N1C(=O)CC(c2cn(Cc3ccccc3)c3ccccc23)C1=O (stereo not given) was read as GluA2 TARP mod active.
Screening O=C(NCC(O)(c1ccco1)C1CC1)Nc1ccccc1C(F)(F)F (stereo not given) returned GIRK2 act inactive and GluA2 TARP mod inactive.
O=C(NCC(c1ccc(F)cc1)N1CCOCC1)C1CCCCC1 (stereo not given) was read as GluA2 TARP mod active.
O=C(CCN1C(=O)c2ccccc2S1(=O)=O)Nc1ccc(S(=O)(=O)Nc2nccs2)cc1 was read as GIRK2 act inactive and GluA2 TARP mod inactive.
Screening Cc1nn2c(N3CCN(c4ccccn4)CC3)cc(C(C)C)nc2c1-c1ccccc1 returned GIRK2 act inactive and GluA2 TARP mod inactive.
Screening CCCCn1c(SCc2nc(-c3ccc(Cl)cc3)no2)nc2ccsc2c1=O returned GIRK2 act inactive and GluA2 TARP mod active.
`O=C(Nc1ccc(-c2ccc(N3CCOCC3)nn2)cc1)Nc1ccccc1F` gave GIRK2 act inactive and GluA2 TARP mod inactive.
Screening COc1cccc(C(=O)NCCS(=O)(=O)N2CCOCC2)c1 returned GluA2 TARP mod inactive.
For CSCCC(C)(O)CNC(=O)c1cc2ccccc2oc1=O (stereo not given) the results were GIRK2 act inactive and GluA2 TARP mod inactive.
Screening COc1coc(C(=O)N2CCN(c3ccccc3Cl)CC2)cc1=O returned GIRK2 act inactive and GluA2 TARP mod inactive.
For Cc1ccc(-n2nnc(C(=O)OCc3nc(-c4ccccc4C)oc3C)c2C)cc1 the results were GluA2 TARP mod active.
`Cc1ccccc1-c1ccc(N2CCC(C(=O)NCc3cccnc3)CC2)nn1` gave GIRK2 act inactive and GluA2 TARP mod inactive.
For CCOC(=O)N1CCc2nc(NC(=O)c3ccc([N+](=O)[O-])s3)sc2C1 the results were GluA2 TARP mod active.
CCOC(=O)Cn1c(-c2ccccc2)cn2c3c(=O)n(C)c(=O)n(C)c3nc12 was read as GluA2 TARP mod inactive.
Screening Cn1cccc1CN(C(=O)C1COc2ccccc2O1)C1CC1 (stereo not given) returned GIRK2 act inactive.
Screening COC(=O)c1ccccc1NC(=O)Cn1c(=O)c(CNc2ccccc2)cc2ccc(OC)cc21 returned GIRK2 act inactive and GluA2 TARP mod inactive.
O=C(Nc1ccc(N2CCCC2=O)cc1)C1CCCC1 was read as GIRK2 act inactive and GluA2 TARP mod inactive.
COc1ccc(-c2cc(=O)n(CC(=O)N3CCN(CCc4ccccc4)CC3)cn2)cc1 was read as GIRK2 act inactive.
O=C(c1ccc(Br)o1)N(C(=O)N1CCCCC1)c1cccc(Cl)c1 was read as GIRK2 act inactive and GluA2 TARP mod inactive.
For CC(=O)Cn1c(=O)c2c(nc3n(-c4cccc(Cl)c4)c(C)cn23)n(C)c1=O the results were GluA2 TARP mod inactive.
For COCCNC(=O)C(=O)NCc1ccco1 the results were GIRK2 act inactive and GluA2 TARP mod inactive.
For COc1ccccc1N1CC(C)Cn2c1nc1c2c(=O)n(Cc2ccc(C)cc2)c(=O)n1C (stereo not given) the results were GluA2 TARP mod active.
Screening COc1ccc(S(=O)(=O)NCCOc2ccc(-c3ccc(F)cc3)nn2)cc1 returned GIRK2 act inactive and GluA2 TARP mod inactive.
For COc1ccc(-c2ccc(=O)n(CCNS(=O)(=O)c3ccc(OC)cc3OC)n2)cc1 the results were GluA2 TARP mod inactive.
For CCc1ccc(NCc2cc3ccc(OC)cc3n(CC(=O)Nc3ccccc3F)c2=O)cc1 the results were GluA2 TARP mod inactive.
Screening O=C(CSc1ccc(F)cc1)NCC1CCN(C(=O)c2ccccc2F)CC1 returned GIRK2 act inactive and GluA2 TARP mod active.
Screening O=C(Cc1ccc(Cl)cc1)Nc1cccc(N2CCCCC2=O)c1 returned GIRK2 act inactive and GluA2 TARP mod inactive.
O=C(NCC(F)(F)F)C1CCN(C(=O)CSC2CCCC2)CC1 was read as GIRK2 act inactive.
Screening CCOc1ccc(NC(=O)N2CC(c3nc(-c4cccc(C(F)(F)F)c4)no3)C2)cc1 returned GIRK2 act inactive.
C=CCn1c(SCC(=O)NCC2CCCO2)nc2scc(-c3ccc(Cl)cc3)c2c1=O (stereo not given) was read as GIRK2 act inactive and GluA2 TARP mod inactive.
Screening COCC(=O)N1CCCc2ccc(NC(=O)c3cn(C)nc3OC)cc21 returned GIRK2 act inactive and GluA2 TARP mod inactive.
For Cc1ccccc1Cn1cc(C(=O)Nc2c(C)cccc2C)ccc1=O the results were GIRK2 act inactive and GluA2 TARP mod active.
For Cc1cc(C)cc(C(=O)N2CCN(c3nc(C)cc(N4CCCCC4)n3)CC2)c1 the results were GluA2 TARP mod inactive.
For CCOC(=O)c1ccc(S(=O)(=O)NCCOc2ccc(-c3ccccc3)nn2)cc1 the results were GIRK2 act inactive and GluA2 TARP mod active.
`CCCCN1C(=O)c2cccc3c(NC(=O)CCCS(=O)(=O)c4ccc(F)cc4)ccc1c23` gave GluA2 TARP mod inactive.
For COc1cn(CC(=O)Nc2ccccc2C(F)(F)F)c(CSc2nnnn2C)cc1=O the results were GIRK2 act inactive and GluA2 TARP mod inactive.
O=S(=O)(Nc1cccc(C(F)(F)F)c1)c1c(Cl)cccc1Cl was read as GIRK2 act inactive and GluA2 TARP mod active.
Screening O=C(Nc1cccc(-c2cnc3n2CCC3)c1)c1ccc2c(c1)OCO2 returned GIRK2 act inactive and GluA2 TARP mod active.
Screening COc1cccc(CC(=O)NCc2nc(C)no2)c1 returned GIRK2 act inactive.
`Cc1ccc(N2CCCS2(=O)=O)cc1NC(=O)Nc1ccc(Cl)cc1` gave GIRK2 act inactive and GluA2 TARP mod inactive.
Screening CCCc1nnsc1C(=O)N1CCN(Cc2nc(-c3ccc(F)cc3)cs2)CC1 returned GIRK2 act inactive and GluA2 TARP mod active.
`Cc1nc(Nc2ccc(NC(=O)Nc3ccccc3)cc2)cc(-n2ccnc2)n1` gave GIRK2 act inactive and GluA2 TARP mod inactive.
O=C(/C=C/c1ccccc1)Nc1ccc2c(c1)N(C(=O)c1ccccc1)CCC2 was read as GIRK2 act inactive and GluA2 TARP mod active.
`O=C(NC1CCCCCC1)C1c2ccccc2C(=O)N1CCC1=CCCCC1` (stereo not given) gave GIRK2 act inactive and GluA2 TARP mod active.
CC(C(=O)Nc1cccc(Br)c1)N1C(=O)c2ccccc2S1(=O)=O (stereo not given) was read as GIRK2 act inactive and GluA2 TARP mod active.
Screening CS(=O)(=O)Nc1cccc(NC(=O)CCc2csc(NC(=O)c3cccs3)n2)c1 returned GIRK2 act inactive and GluA2 TARP mod inactive.
Screening CCOC(=O)c1csc(NC(=O)c2cc3ccccc3o2)n1 returned GluA2 TARP mod active.
